In PubChem BioAssay AID624151 (Broad Institute, 2012):
The whole screen tested about 28,000 compounds, of which about 410 (1.5%) were called active. Only a selection was taken, and actives are over-represented in it overall. Values without a mark were called inactive. Rule as the data show it: active = activation above about 52%; inconclusive = no clear call, values can overlap the other calls; inactive = below that.

Assay: mutant p53 pathway re-activators, primary screen, cell-based, SW480, luciferase, single point, HTS (AID 624151)
Details: SW480 PUMA-promoter luciferase, p53 mutant reactivation; at 9.98 µM; stronger effect = higher value
In the case of O=C(C[C@H]1C[C@H]2c3cc(NC(=O)Nc4ccccc4F)ccc3O[C@H]2[C@H](CO)O1)NCc1ccccn1, the activation is reported as 3.57%. COc1ccccc1CC(=O)Nc1ccc(-c2nnc(-c3ccc(C)cc3)o2)cc1 showed an activation of -31.3%. In the case of CC(Sc1ncn(-c2ccccc2)n1)C(=O)Nc1ccc(Cl)cc1 (stereo not drawn), the activation is reported as 7.31%. In the case of C/C=C/c1cnc2c(c1)C(=O)N([C@H](C)CO)C[C@H](C)[C@@H](CN(C)C(=O)c1cccc(F)c1)O2, the activation is reported as 0.956%. With COc1cccc(C#Cc2cnc3c(c2)C(=O)N([C@@H](C)CO)C[C@H](C)[C@@H](CN(C)C(C)=O)O3)c1 the activation was 1.26%. O=C(CSc1nnc(-c2ccccc2)n1-c1ccccc1)c1cccc([N+](=O)[O-])c1 showed an activation of -1.58%. In the case of O=C1c2ccccc2C(=O)N1CCCc1nc2ccccc2c(=O)n1-c1nc2ccccc2s1, the activation is reported as 102% (active). With CCCNC(=O)N(C)C[C@@H]1Oc2ncc(-c3cccc(C#N)c3)cc2C(=O)N([C@@H](C)CO)C[C@H]1C the activation was 0.271%. Compound COCC#Cc1cnc2c(c1)C(=O)N([C@H](C)CO)C[C@H](C)[C@@H](CN(C)C(=O)Nc1cc(F)ccc1F)O2 has an activation of 13.3%. Compound CNC[C@H]1Oc2ncc(-c3ccccc3C)cc2C(=O)N([C@@H](C)CO)C[C@@H]1C has an activation of 6.16%. For COc1ccc(S(=O)(=O)N(C)C[C@H]2OCCCC[C@@H](C)Oc3ccc(NC(=O)NC(C)C)cc3C(=O)N([C@H](C)CO)C[C@H]2C)cc1, the activation was -3.86%. O=C(COc1ccc([N+](=O)[O-])cc1)Nc1ccc2oc(-c3cccc(F)c3)nc2c1 gave an activation of 43.6%. For COc1ccccc1NC(=O)C1=C(C)Nc2nnnn2C1c1ccccc1OCc1ccccc1 (stereo not drawn), the activation was 11.3%. With CCCN(Cc1cc2cccc(C)c2[nH]c1=O)S(C)(=O)=O the activation was -2.56%. With Cc1ccc(S(=O)(=O)N(C)C[C@@H]2Oc3c(NC(=O)C4CC4)cccc3C(=O)N([C@H](C)CO)C[C@@H]2C)cc1 the activation was -8.13%. In the case of Cc1cc2nc(-c3ccc(NC(=O)COc4ccccc4[N+](=O)[O-])cc3)oc2cc1C, the activation is reported as 68.1% (active). Compound CCOc1ccc(Cl)cc1S(=O)(=O)NC1CC(C)(C)NC(C)(C)C1 has an activation of 2.34%. Compound C[C@@H]1CCCCO[C@@H](CN(C)S(=O)(=O)c2cn(C)cn2)[C@@H](C)CN([C@@H](C)CO)C(=O)c2cc(NC(=O)NC3CCCCC3)ccc2O1 has an activation of 16%. With COc1cc(NC(=O)COc2ccc(Cl)cc2C)c(OC)cc1Cl the activation was 105% (active). Compound Cc1ccc2oc(C(=O)Nc3nnc(SCc4ccccc4)s3)c(C)c2c1 has an activation of 17.4%. Work on Cc1ccc(OCC(=O)Nc2cc(-c3nc4cc(C)c(C)cc4o3)ccc2C)cc1 yielded an activation of 39.9%. Work on COc1cc(NC(=O)COc2ccc(Br)cc2)ccc1NC(=O)c1ccccc1Cl yielded an activation of 20.3%. In the case of CC(=O)CCc1c(C)[nH]c2ccc(C)cc2c1=O, the activation is reported as 14.2%. In the case of CCn1c(SCC(=O)Nc2cc(Cl)c(Cl)cc2Cl)nnc1-c1ccccc1Cl, the activation is reported as -3.77%. With Cc1ccc(N(CC(O)CN2C(=O)NC(C)(C)C2=O)S(=O)(=O)c2ccccc2)cc1 (stereo not drawn) the activation was 22.6%. Work on COc1ccc(NC(=O)Nc2ccc3c(c2)[C@@H]2C[C@H](CC(=O)N[C@@H](C)c4ccccc4)O[C@@H](CO)[C@@H]2O3)cc1 yielded an activation of -6.79%. With C[C@H]1CN([C@@H](C)CO)C(=O)c2cc(C#CCN(C)C)cnc2O[C@H]1CN(C)C(=O)Cc1ccccc1 the activation was -0.24%. Work on COc1ccccc1NC(=O)CSc1ncc(-c2ccccc2)nn1 yielded an activation of 36.5%. With Cn1nc(CC(=O)Nc2ccc3c(c2)oc2ccccc23)c2ccccc2c1=O the activation was -34.2%. CC(C(=O)Nc1nccs1)C1SC(=O)NC1=O (stereo not drawn) gave an activation of 1.73%. Compound CS(=O)(=O)N(CC(=O)Nc1ccc(Br)cc1)c1cc(Cl)c(Cl)cc1Cl has an activation of -23.8%. CCCNC(=O)N(C)C[C@H]1Oc2ncc(-c3ccccc3F)cc2C(=O)N([C@@H](C)CO)C[C@H]1C gave an activation of 1.17%. CN(C)c1ccc(NC(=O)CSc2nc3c(c(C(F)(F)F)c2C#N)CCCCCC3)cc1 gave an activation of -6.67%. Compound COc1ccccc1NC(=O)CN(c1ccc(Br)c(C)c1)S(C)(=O)=O has an activation of 7.45%. For COc1ccc(OC(C)C(=O)Nc2ccc(OC)c(OC)c2)cc1 (stereo not drawn), the activation was 8.88%. Cn1c(SCC(=O)Nc2c(Cl)cccc2Cl)nnc1-c1ccc(NC(=O)c2ccc(F)cc2)cc1 gave an activation of -1.4%. In the case of COc1ccc(C(=O)Nc2cc(C)ccc2NC(=O)COc2ccccc2)cc1, the activation is reported as 28%. Compound CCCC#Cc1cnc2c(c1)C(=O)N([C@H](C)CO)C[C@@H](C)[C@@H](CN(C)C(=O)Nc1ccccc1OC)O2 has an activation of -6.47%. For CC(C)C#Cc1ccc2c(c1)O[C@@H](CN(C)Cc1ccncc1)[C@@H](C)CN([C@@H](C)CO)S2(=O)=O, the activation was -4.79%. Work on C[C@H]1CN([C@@H](C)CO)C(=O)c2cc(/C=C/c3ccccc3)cnc2O[C@@H]1CN(C)C(=O)c1ccc(F)cc1 yielded an activation of 5.51%. Compound C[C@@H]1CN([C@@H](C)CO)S(=O)(=O)c2ccc(C#CC3(O)CCCC3)cc2O[C@H]1CN(C)C(=O)c1ccncc1 has an activation of 7.47%. C[C@@H]1CN([C@@H](C)CO)C(=O)c2c(c3ccccc3n2C)-c2ccccc2CO[C@@H]1CN(C)S(=O)(=O)CC(F)(F)F showed an activation of 6.74%. O=C(CS(=O)(=O)Cc1ccccc1)Nc1cccnc1 gave an activation of -13.2%. For Cc1cc(=O)oc2cc(OC(C)C(=O)Nc3ccc(Cl)c(C(F)(F)F)c3)ccc12 (stereo not drawn), the activation was 0.711%. In the case of Cc1cc(C)cc(OCC(=O)Nc2cccc(-c3nnc(-c4ccccc4)o3)c2)c1, the activation is reported as 90.4% (active). Compound COc1ccccc1CCNC(=O)c1cnccn1 has an activation of 18.5%. COC(=O)c1cc(OC)c(OC)cc1NC(=O)COc1ccc(Cl)cc1 gave an activation of -22.9%. With Cn1nnc(NC(=O)COc2ccc(Cl)cc2Cl)n1 the activation was 70.8% (active). Work on CCCNC(=O)N(C)C[C@@H]1Oc2ncc(-c3cccc(C#N)c3)cc2C(=O)N([C@@H](C)CO)C[C@@H]1C yielded an activation of 2.46%. COC(=O)c1c(NC(=S)Nc2ccc(OC)cc2[N+](=O)[O-])sc2c1CCC(C)C2 (stereo not drawn) showed an activation of 4.27%. With Cc1cc(C)n2nc(SCC(=O)Nc3ccccc3[N+](=O)[O-])nc2n1 the activation was -13.8%. C[C@@H]1CCCCO[C@@H](CN(C)S(=O)(=O)c2cn(C)cn2)[C@H](C)CN([C@H](C)CO)C(=O)c2cc(NC(=O)NC3CCCCC3)ccc2O1 gave an activation of 17%. In the case of CCOC(=O)c1c(NC(=S)Nc2cnccn2)sc2c1CCCCCC2, the activation is reported as -14.1%. Compound COc1cc(Cl)c(C)cc1NC(=O)CN(C)S(=O)(=O)c1ccc2ccccc2c1 has an activation of 14.5%. For COc1cc(NC(=O)COc2cc(C)c(Br)c(C)c2)c(OC)cc1Cl, the activation was 0.202%. C[C@H]1CN([C@@H](C)CO)C(=O)c2cc(-c3cccc(C(=O)N(C)C)c3)cnc2O[C@H]1CN(C)S(=O)(=O)c1ccccc1 showed an activation of 10.1%. Compound CS(=O)(=O)N(CC(=O)Nc1ccccc1C(=O)N1CCOCC1)c1ccc(I)cc1 has an activation of 9.09%. In the case of COc1ccc2c(c1)C(=O)CC(c1ccccc1)O2 (stereo not drawn), the activation is reported as 60.3% (active). Cc1ccnc(NC(c2cccc([N+](=O)[O-])c2)c2ccc3ccc(C)nc3c2O)c1 (stereo not drawn) gave an activation of -13.9%. COc1ccc(C(=O)CCC(=O)Nc2ccc(Br)cc2)cc1 gave an activation of -1.31%. In the case of COc1cc([C@H](Cc2ccccc2)NC(C)=O)oc(=O)c1, the activation is reported as 12.8%. With O=C(CSc1nnc2ccc3ccccc3n12)Nc1ccc2c(c1)OCCO2 the activation was 64.7% (active). Work on C/C=C/c1ccc2c(c1)O[C@H](CN(C)C(=O)Cc1cccnc1)[C@@H](C)CN([C@H](C)CO)S2(=O)=O yielded an activation of -5.22%.
